Values without a mark were called inactive. Active and inactive are the calls of the source.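 Rule for the calls, unless noted: active = compound raises insulin release from rat beta cells at 5 mM glucose, no numeric limit stated; inactive = the rest.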
Test: stimulators of insulin release from INS-1E, primary screen, cell-based, 5 mM glucose, NPC library (AID 1117329); note: reference of the scale not given here
Settings: rat INS-1E insulin secretion, at 10 µM, hits give high values

SMILES	insulin secretion stimulation
NC1[C@H]2CN(c3nc4c(cc3F)c(=O)c(C(=O)O)cn4-c3ccc(F)cc3F)C[C@@H]12 (stereo partly drawn)	17.5%
CCn1c(=O)c2c(nc(C=Cc3ccc(OC)c(OC)c3)n2C)n(CC)c1=O	-0.7%
COc1ccc(CCN(C)CCCC(C#N)(c2cc(OC)c(OC)c(OC)c2)C(C)C)cc1OC (stereo not drawn)	0.45%
N[C@@H](CC(=O)O)C(=O)O	1.3%
C[C@]12CCC(=O)C=C1CC[C@@H]1[C@@H]2CC[C@@]2(C)[C@H]1CC[C@]2(O)C(=O)CO	-1.7%
O=c1[nH]c(=O)n([C@H]2C[C@H](O)[C@@H](CO)O2)cc1Br	0.6%
CC1=C(CC(=O)O)c2cc(F)ccc2/C1=C\c1ccc(S(C)(=O)=O)cc1	-1.1%
CCN1CCc2nc(N)oc2CC1	0.4%
NC(CO)(CO)CO	-0.6%
NC(=O)c1cn(Cc2c(F)cccc2F)nn1	-2.7%
CSc1ccc(C(=O)c2[nH]c(=O)[nH]c2C)cc1	1.4%
CC(=O)Oc1cc(C(F)(F)F)ccc1C(=O)O	2.8%
NC(N)=NCCC[C@H](N)C(=O)O	0.9% (active)
COC(=O)C1=C(C#N)NC(C)=C(C(=O)OC(C)C)C1c1cccc([N+](=O)[O-])c1 (stereo not drawn)	-0.1%
CCCCCCCCCCCCCCCCO	-0.5%
O=C1NC(=O)[C@@]2(CCOc3ccc(F)cc32)N1	1.1%
COc1cc(C)c(C=CC(C)=CC=CC(C)=CC(=O)O)c(C)c1C	2.8%
C[N+](C)(C)CCOC(=O)CCC(=O)OCC[N+](C)(C)C	0.95%
Cc1nc2c([nH]1)c(=O)n(C)c(=O)n2Cc1ccco1	5.4%
OCCN1CCN(CC/C=C2/c3ccccc3Sc3ccc(C(F)(F)F)cc32)CC1	10.7%

SMILES	insulin secretion stimulation
CC(C)(C)c1ccc(C(=O)CCCN2CCC(OC(c3ccccc3)c3ccccc3)CC2)cc1	1%
Nc1cc(=O)[nH]c(N)n1	-1.5%
CC(=O)[C@@]1(O)CC[C@H]2[C@@H]3CCC4=CC(=O)CC[C@]4(C)[C@H]3CC[C@@]21C	0.95%
COc1cc(C=O)ccc1O	0.7%
COC(=O)C1=C(C)NC(C)=C(C(=O)OC(C)(C)CN(C)CCC(c2ccccc2)c2ccccc2)C1c1cccc([N+](=O)[O-])c1 (stereo not drawn)	1.3%
CCC(=O)c1ccc2c(c1)N(CCCN(C)C)c1ccccc1S2	33.8% (active)
COC(=O)C(c1ccccc1Cl)N1CCc2sccc2C1 (stereo not drawn)	1.9%
OCCN1CCN(CCCN2c3ccccc3C=Cc3ccccc32)CC1	13.8%
CCNC(=O)N1CCN(CCCC(c2ccc(F)cc2)c2ccc(F)cc2)CC1	1.1%
C(=C\c1ccccc1)/CN1CCN(C(c2ccccc2)c2ccccc2)CC1	-1.8%
Nc1cccc2c1CN(C1CCC(=O)NC1=O)C2=O (stereo not drawn)	1.3%
COC(=O)[C@@H](N)Cc1ccc(O)c(O)c1	-2.6%
CCCCc1ncc(/C=C(\Cc2cccs2)C(=O)O)n1Cc1ccc(C(=O)O)cc1	2.05%
O=C(O)CN(CCOCCOCCN(CC(=O)O)CC(=O)O)CC(=O)O	1.45%
CCCCCCCCCCCCCCC[C@H](O)[C@@H](N)CO	1%
O=C(O)CP(=O)(O)O	0.7%
N[C@@H](COP(=O)(O)O)C(=O)O	2%
O=S(=O)(O)Oc1ccc(C(c2ccc(OS(=O)(=O)O)cc2)c2ccccn2)cc1	-1.2%
CCN(CC)CCCN(c1ccccc1)C1Cc2ccccc2C1	32.5% (active)

Test: growth inhibition of GSK3B-pretreated HCT116 cells – cell-based, CellTiter-Glo, 0.2 to 20 µM (AID 1117336;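 active = compounds lowering colon cancer cell viability after pretreatment blocking the GSK3B kinase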)
Settings: HCT116 viability after GSK3B inhibitor, at 20 µM, hits give high values

SMILES	viability decrease
NC1[C@H]2CN(c3nc4c(cc3F)c(=O)c(C(=O)O)cn4-c3ccc(F)cc3F)C[C@@H]12 (stereo partly drawn)	64.3% (active)
CCn1c(=O)c2c(nc(C=Cc3ccc(OC)c(OC)c3)n2C)n(CC)c1=O	-2.3%
COc1ccc(CCN(C)CCCC(C#N)(c2cc(OC)c(OC)c(OC)c2)C(C)C)cc1OC (stereo not drawn)	-1.5%
N[C@@H](CC(=O)O)C(=O)O	7.1%
C[C@]12CCC(=O)C=C1CC[C@@H]1[C@@H]2CC[C@@]2(C)[C@H]1CC[C@]2(O)C(=O)CO	-3.9%
O=c1[nH]c(=O)n([C@H]2C[C@H](O)[C@@H](CO)O2)cc1Br	17.6%
CC1=C(CC(=O)O)c2cc(F)ccc2/C1=C\c1ccc(S(C)(=O)=O)cc1	39.5%
CCN1CCc2nc(N)oc2CC1	2.7%
NC(CO)(CO)CO	-2.3%
NC(=O)c1cn(Cc2c(F)cccc2F)nn1	-3.55%
CSc1ccc(C(=O)c2[nH]c(=O)[nH]c2C)cc1	-6.3%
CC(=O)Oc1cc(C(F)(F)F)ccc1C(=O)O	-12.2%
NC(N)=NCCC[C@H](N)C(=O)O	2.3%
COC(=O)C1=C(C#N)NC(C)=C(C(=O)OC(C)C)C1c1cccc([N+](=O)[O-])c1 (stereo not drawn)	9.8%
CCCCCCCCCCCCCCCCO	-1.35%
O=C1NC(=O)[C@@]2(CCOc3ccc(F)cc32)N1	-5.9%
COc1cc(C)c(C=CC(C)=CC=CC(C)=CC(=O)O)c(C)c1C	61.5% (active)
C[N+](C)(C)CCOC(=O)CCC(=O)OCC[N+](C)(C)C	14%
Cc1nc2c([nH]1)c(=O)n(C)c(=O)n2Cc1ccco1	4.7%
OCCN1CCN(CC/C=C2/c3ccccc3Sc3ccc(C(F)(F)F)cc32)CC1	120% (active)

SMILES	viability decrease
CC(C)(C)c1ccc(C(=O)CCCN2CCC(OC(c3ccccc3)c3ccccc3)CC2)cc1	111% (active)
Nc1cc(=O)[nH]c(N)n1	7.7%
CC(=O)[C@@]1(O)CC[C@H]2[C@@H]3CCC4=CC(=O)CC[C@]4(C)[C@H]3CC[C@@]21C	14.3%
COc1cc(C=O)ccc1O	1.37%
COC(=O)C1=C(C)NC(C)=C(C(=O)OC(C)(C)CN(C)CCC(c2ccccc2)c2ccccc2)C1c1cccc([N+](=O)[O-])c1 (stereo not drawn)	93.2% (active)
CCC(=O)c1ccc2c(c1)N(CCCN(C)C)c1ccccc1S2	24.5%
COC(=O)C(c1ccccc1Cl)N1CCc2sccc2C1 (stereo not drawn)	30.5%
OCCN1CCN(CCCN2c3ccccc3C=Cc3ccccc32)CC1	5.9%
CCNC(=O)N1CCN(CCCC(c2ccc(F)cc2)c2ccc(F)cc2)CC1	50.7% (active)
C(=C\c1ccccc1)/CN1CCN(C(c2ccccc2)c2ccccc2)CC1	88.8% (active)
Nc1cccc2c1CN(C1CCC(=O)NC1=O)C2=O (stereo not drawn)	0%
COC(=O)[C@@H](N)Cc1ccc(O)c(O)c1	22%
CCCCc1ncc(/C=C(\Cc2cccs2)C(=O)O)n1Cc1ccc(C(=O)O)cc1	9.7%
O=C(O)CN(CCOCCOCCN(CC(=O)O)CC(=O)O)CC(=O)O	16.3%
CCCCCCCCCCCCCCC[C@H](O)[C@@H](N)CO	72.1% (active)
O=C(O)CP(=O)(O)O	-14.8%
N[C@@H](COP(=O)(O)O)C(=O)O	-15.2%
O=S(=O)(O)Oc1ccc(C(c2ccc(OS(=O)(=O)O)cc2)c2ccccn2)cc1	-2.3%
CCN(CC)CCCN(c1ccccc1)C1Cc2ccccc2C1	33.8%

Source: PubChem BioAssay
